# HEK293 tox: cytotoxicity in counter-screen for GLP-1R inverse agonists. HEK293 cAMP-luciferase reporter cells, luminescence, 24 h. 410,000 compounds, 0.13% hits. Potency, µM (top dose mostly 38.3 µM), most hits filed as inhibitors;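 note: loss of luciferase light is scored as toxicity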
#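 Seeding density was 200 cells/uL; after overnight-length (12 h) culture, 23 nL compounds went on for 24 h at 37 °C. Readout used a luciferase detection reagent, luminescence taken after 12 min at room temperature.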
# EPAC2 antagonist: EPAC2 (human) antagonism; Q8WZA2; EPAC2 GEF exchange of Rap1B-BODIPY-GDP, fluorescence; Potency, µM (doses to about 114 µM), hits mostly inhibitors; 360,000 compounds, 0.18% hits; AID 720708; note: nearly all actives have a fitted effect of over 45% in size
# USP1 inh: blocks the human USP1/UAF1 deubiquitinase complex; recombinant USP1/UAF1, Ub-Rhodamine cleavage fluorescence; O94782; 390,000 compounds, 0.23% hits; Potency, µM (highest dose often 57.1 µM), most hits filed as inhibitors; note: nearly all actives have a fitted effect of over 60% in size
# Target sequence (O94782 whole entry, looked up): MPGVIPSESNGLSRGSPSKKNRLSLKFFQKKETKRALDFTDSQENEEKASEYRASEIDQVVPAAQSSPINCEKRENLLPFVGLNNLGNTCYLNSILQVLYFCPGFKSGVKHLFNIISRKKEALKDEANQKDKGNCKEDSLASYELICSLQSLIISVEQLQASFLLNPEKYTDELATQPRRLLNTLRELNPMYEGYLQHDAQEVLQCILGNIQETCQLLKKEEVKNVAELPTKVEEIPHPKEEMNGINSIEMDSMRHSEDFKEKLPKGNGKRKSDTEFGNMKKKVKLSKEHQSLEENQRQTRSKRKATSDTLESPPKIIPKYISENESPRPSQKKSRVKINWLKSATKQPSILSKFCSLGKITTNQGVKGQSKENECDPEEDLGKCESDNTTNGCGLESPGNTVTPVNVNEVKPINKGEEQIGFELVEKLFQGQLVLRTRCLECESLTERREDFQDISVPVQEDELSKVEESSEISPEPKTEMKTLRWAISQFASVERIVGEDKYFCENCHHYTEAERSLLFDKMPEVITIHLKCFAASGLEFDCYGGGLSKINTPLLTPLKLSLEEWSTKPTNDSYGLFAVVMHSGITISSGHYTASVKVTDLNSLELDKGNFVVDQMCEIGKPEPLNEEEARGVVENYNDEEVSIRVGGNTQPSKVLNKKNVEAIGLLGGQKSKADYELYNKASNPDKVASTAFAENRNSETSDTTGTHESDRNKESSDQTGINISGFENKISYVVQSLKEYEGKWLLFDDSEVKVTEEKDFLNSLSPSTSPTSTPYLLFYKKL
#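 1 nM enzyme complex + cpd, 15 min RT; start with Ub-Rho 150nM final; kinetic fluorescence ex 480/em 540, 6 reads q60 s. Buffer 50mM HEPES pH 7.8, 0.5mM EDTA, 0.1 mg/ml BSA, 1mM TCEP, 0.01% Tween-20.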
# EPAC2 ag: EPAC2 (human) agonism; Q8WZA2; EPAC2 activation, biochemical qHTS; response scale: 100% = 6.5 mM cAMP response; Potency, µM (highest dose often 154 µM), most hits filed as activators; 360,000 compounds, 0.079% hits; AID 720711; note: nearly all actives have a fitted effect of over 50% in size
#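 Compounds were titrated in qHTS against a Rap1B-BODIPY-GDP (250 nM) complex with EPAC2 (100 nM) and GDP (50 uM). BODIPY-GDP release tracked at 480/540 nm over 30 min at room temperature, normalized to 6.5 mM cAMP.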
# EPAC1 antag: blocks human EPAC1 exchange factor; EPAC1 GEF assay, Rap1b-BODIPY-GDP exchange fluorescence; Potency, µM (highest dose often 115 µM), most hits filed as inhibitors; 360,000 compounds, 0.14% hits; AID 720709; note: nearly all actives have a fitted effect of over 50% in size
# EPAC1 agonist: EPAC1 (human) agonism | 360,000 compounds, 0.073% hits | Potency, µM (titrated, usually from 154 µM), most hits filed as activators | EPAC1 agonist qHTS, biochemical assay; response scale: 100% = response to 6.5 mM cAMP | O95398; note: nearly all actives have a fitted effect of over 60% in size
#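 Nucleotide exchange assay: 100 nM EPAC1 with 250 nM Rap1B loaded with BODIPY-GDP and 50 uM GDP, room temperature. Fluorescence (480/540 nm) read every 5 min for 30 min; signal change normalized to 6.5 mM cAMP as full agonist.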
# A number is an active result; 0 = inactive; ? = inconclusive; - = not tested or not shown. An excerpt weighted towards active compounds, which were near 0.55% of everything screened. Calls come from the whole dose curve; as a rule, active = well fitted curve in the direction sought with a large enough effect; inconclusive = small, poorly fitted or top-dose-only effect, or another doubt; inactive = no such curve, though single readings can be large; an effect the other way counts as inactive or inconclusive.
SMILES,HEK293 tox,EPAC2 antagonist,USP1 inh,EPAC2 ag,EPAC1 antag,EPAC1 agonist
O=C1c2cccc(NCCCNCCO)c2C(=O)c2cccc(NCCCNCCO)c21,7.9µM,0,?,0,0,0
COc1ccc(C2=CC3=C(Br)C(=O)C(C)(O)C(=O)C3=CO2)cc1 (centres undefined),0,?,35.5µM,0,0,0
CC(C)c1ccc[n+](-c2nc([O-])sc2C=O)c1,0,0,0,0,0,0
O=C(CSc1ncc(S(=O)(=O)c2ccc(Br)cc2)c(=O)[nH]1)NCc1ccc(Cl)cc1,0,-,0,-,-,-
COc1cc(/C=N/NC(=O)c2ccccn2)ccc1OC(=O)c1ccccc1Br,11µM,0,0,0,0,0
O=c1c2oc3ccccc3c2n(Cc2ccccc2F)c(=O)n1Cc1ccccc1,0,-,0,-,-,-
CC(C)CC1C(=O)N(Cc2cn(CCC3OCCCO3)nn2)CCS(=O)(=O)N1Cc1ccc(-c2ccc(F)cc2)cc1 (centres undefined),0,22.4µM,0,0,0,0
Cc1ccc(-n2nc(C)c(Sc3ccccc3[N+](=O)[O-])c2N)cc1,0,0,0,0,0,0
NC(=O)C1CCN(C2=C(NS(=O)(=O)c3ccccc3)C(=O)c3ccccc3C2=O)CC1,?,0,0,0,0,0
CN=c1sc2c(n1C)C(=O)c1ccccc1C2=O,?,0,15.8µM,0,0,0
O=C(O)c1cc(N2N=C(C(F)(F)F)/C(=C/C=C/c3ccco3)C2=O)ccc1Cl,0,?,28.2µM,0,35.5µM,0
O=C(O)C1CCN(C(=O)c2ccccc2Cl)CC1,0,0,0,0,0,0
O=C1CCN2C=Nc3cccc4ccc1c2c34,0,0,28µM,89µM,0,63µM
COc1cccc(-c2ccc3ncnc(NCc4ccc5c(c4)OCO5)c3c2)c1,-,0,-,0,0,0
COc1cccc(CNC(=O)[C@@H]2CCCN2C(=O)[C@@H]2CCCN2C(=O)OC(C)(C)C)c1,0,0,-,0,0,0
CCOc1ccc2oc(C(=O)N(C)CCc3ccc(OC)c(OC)c3)c(C)c2c1,0,0,0,0,0,0
Cc1ccc(C)c(NC(=S)NC(NC(=O)N(C)C)C(Cl)(Cl)Cl)c1 (centres undefined),0,0,0,0,0,0
O=C(NC(NC(=S)Nc1c(Cl)cccc1Cl)C(Cl)(Cl)Cl)c1cccc([N+](=O)[O-])c1 (centres undefined),12.6µM,0,0,0,0,0
Oc1ccc(/C=N/Nc2ncnc3nc[nH]c23)cc1,0,18µM,0,0,0,0
COc1cc(Cl)c(C)cc1NC(=O)CCc1nc2cccnc2n1-c1ccccc1,0,-,?,-,-,-
O=C1C(Cl)=C(N2CCC(C(=O)O)CC2)C(=O)c2ccccc21,0,?,25.1µM,0,?,0
CCOC(=O)c1ccc(N2N=C(C)/C(=C/C=C/c3ccco3)C2=O)cc1,0,0,0,0,0,0
COc1ccc(C2N(c3ccc(Cl)cc3)N=C(C(C)=O)N(C)N2C(C)=O)cc1 (centres undefined),0,20µM,0,0,0,0
COc1cccc(-c2ccc3ncnc(N(C)Cc4ccco4)c3c2)c1,-,31.6µM,-,0,0,0
Nc1nnc(CC(=O)N/N=C/c2cc([N+](=O)[O-])cc(Br)c2O)s1,0,0,0,0,50.1µM,0
SMILES,HEK293 tox,EPAC2 antagonist,USP1 inh,EPAC2 ag,EPAC1 antag,EPAC1 agonist
Cc1nc2ccc(S(=O)(=O)CCC(=O)Nc3ccc(C(C)C)cc3)cc2s1,0,-,0,-,-,-
O=C(CCn1ccc2cc(S(=O)(=O)N3CCCC3)ccc21)NCc1cccc(Br)c1,0,-,0,-,-,-
C=CCn1c(-c2ccc(S(=O)(=O)N3CCOCC3)cc2)csc1=Nc1ccccc1,0,0,0,7.94µM,0,0
Cc1ccc(CN(Cc2ccco2)c2cnc(S(C)(=O)=O)nc2C(=O)Nc2ccc(Br)cc2)o1,0,-,0,-,-,-
CC(=O)Oc1c(Sc2ccccc2[N+](=O)[O-])c(C)nn1C(C)(C)C,0,50µM,0,0,?,0
COc1ccc(NCc2cc3cc4c(cc3n(CC(=O)Nc3ccc(C)cc3)c2=O)OCO4)cc1,0,-,?,-,-,-
N#Cc1ccccc1NC(=O)c1cc2c(=O)n3ccccc3nc2s1,0,-,0,-,-,-
FC(F)(F)c1cc(C(F)(F)F)c2ccc(N3CCN(c4ccc(Cl)cc4)CC3)nc2n1,0,0,0,0,0,0
CN1CCN(C2=C(Cl)C(=O)c3ccccc3C2=O)CC1,?,?,3.55µM,0,28.2µM,0
O=C1C(Cl)=C(Nc2ccc3cn[nH]c3c2)C(=O)c2ccccc21,?,0,15.8µM,0,0,0
Cc1ccc(N(CC(=O)Nc2cccc(F)c2)S(=O)(=O)c2cccs2)cc1,0,-,0,-,-,-
CN(C)c1ccc(C(=O)/C=C/c2ccc(Br)cc2)cc1,0,0,0,100µM,0,0
CC(C)c1ccc(/C=C/C(=O)NC(=S)Nc2ccc(CN3CCOCC3)cc2)cc1,10µM,0,0,0,0,0
COC(=O)c1cn(C(=O)c2cc(OC)c(OC)c(OC)c2)c2ccccc12,0,17.8µM,0,0,0,0
COc1ccc(C)cc1NC(=O)NCc1ccc2c(c1)CCN2C(=O)c1ccccc1,0,-,0,-,-,-
CCOC(=O)c1ccc(NC(=O)CCCc2nc(-c3cc(OC)c(OC)c(OC)c3)no2)cc1,0,-,0,-,-,-
CC(=O)Nc1cccc(C(=O)/C=C/c2ccc(F)cc2)c1,?,0,0,0,79µM,0
COC(=O)CCC(=O)OC1(C)C(=O)C2=CN(Cc3ccccc3)C(c3ccc(OC)cc3)=CC2=C(Br)C1=O (centres undefined),0,0,?,0,0,0
Cc1cccc(C(=O)N2c3ncnn3C3(CCCCC3)[C@@H]3CCCC[C@@H]32)c1,0,-,0,-,-,-
CSC(=S)N/N=C/c1ccc(N(C)C)cc1,0,0,0,0,0,0
N#Cc1cccc2c1-c1ccccc1/C2=N/NC(N)=S,?,0,0,0,?,0
COc1ccc(S(=O)(=O)NCCc2sc(-c3ccccc3)nc2C)cc1F,0,-,0,-,-,-
CN(C)c1ccccc1-c1cc(NC=O)c2ncc(-c3cccc(C(F)(F)F)c3)n2c1,0,?,-,0,32µM,0
CC(C)(C)c1c(Cl)c(O)c(-c2ccccc2)c(=O)n1-c1ccccc1,0,0,0,0,79.4µM,0
CC1=Nc2ccccc2/C1=C/c1sc(=S)n(-c2cccc(C(=O)O)c2)c1O,0,?,28µM,0,56µM,0
CC(=O)c1cccc(Nc2ncnc3c2cnn3-c2cccc(Cl)c2)c1,0,-,0,-,-,-
Cc1cn2c(=O)cc(COC(=O)c3ccc(NC(=O)c4ccc(C(C)(C)C)cc4)cc3)nc2s1,0,-,0,-,-,-
Cn1c(-c2sccc2OCc2ccc(Cl)cc2Cl)n[nH]c1=S,0,0,0,0,89.1µM,0
CC(=O)Nc1cccc(C(=O)/C=C/c2cccs2)c1,0,0,0,0,0,0

# Compound activity deposited in PubChem BioAssay by National Center for Advancing Translational Sciences (NCATS).
